Assay outcomes (PubChem)
Peg3 prom inh – reduces Peg3 promoter-driven luciferase expression in HeLa; HeLa PEG-Prom luciferase reporter, luminescence, overnight; inhibition, % at 20 µM; 360,000 compounds, 1.7% hits; AID 588405;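 active = inhibition of at least 50% at 20 µM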
TWEAK-Fn14 inh – inhibitors of TWEAK-Fn14 interaction signaling; TWEAK-stimulated Fn14 reporter cells, luciferase luminescence, 8 h; inhibition, % at 10 µM; 360,000 compounds, 2% hits; in the data active = inhibition above about 50%
Shn3 3UTR inh – reduces Shn3 3'UTR luciferase signal in osteoblasts; AID 588674; inhibition, % at 12.5 µM; Clone20 osteoblast Shn3 3'UTR firefly luciferase, 24 h; 360,000 compounds, 0.52% hits;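 active = mean inhibition of at least 75% with every replicate also reaching 75%; inconclusive = mean inhibition at least 75% but some replicate below; inactive = mean inhibition below 75%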
MITF TRPM1 inh – reduces MITF-dependent TRPM1 promoter luciferase signal | SK-MEL-5 TRPM1 promoter luciferase, 24 h | inhibition, % at 12.5 µM | 330,000 compounds, 0.83% hits | AID 488899;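 active = mean inhibition across replicates of 60% or more, whatever share of single replicates reaches that level; inconclusive = some that reach 60%, reason not given; inactive = mean inhibition across replicates below 60%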
TROY NFkB inh – TROY signaling inhibition | inhibition, % at 10 µM | 360,000 compounds, 0.98% hits | AID 1347056 | Q293 LMP1-TROYcd NF-kB luciferase reporter, 4 h;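 active = compounds whose plate-normalised and pattern-corrected inhibition of the luciferase reporter signal at the single screening dose is 50% or more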
LMP1 NFkB inh – Epstein-Barr LMP1 NF-kappaB reporter inhibition; LMP1-induced NF-kappaB luciferase reporter cells, luminescence; inhibition, % at 12.5 µM; 350,000 compounds, 0.69% hits; in the data active = inhibition above about 41%; inconclusive = no clear call, values can overlap the other calls
Each line names hits and unclear results; the compound was inactive in the other large screens. A selection: hits, their analogues and other compounds. The true share with any hit is near 4.1%.

CCCCCCC#Cc1ccc2c(c1)COc1c3ccccc3nn1-2	Shn3 3UTR inh 90
CC(C)C[C@H](NC(=O)[C@@H]1Cc2ccccc2CN1C(=O)OC(C)(C)C)C(=O)NCC1CCC(C(=O)O)CC1 (some centres undefined)	none
Nc1nc(CSCc2ccccc2)nc(N2CCOCC2)n1	TWEAK-Fn14 inh 61.1 (no result: TROY NFkB inh)
Cc1ccc(NC(=S)N2CCN(S(=O)(=O)c3c(F)cccc3F)CC2)cc1C	none
COC(=O)C1CCN(Cc2cn(-c3ccccc3)nc2-c2ccc3c(c2)OCO3)CC1	none
Cn1c(N=Nc2ccccc2)nc2ccccc21	TWEAK-Fn14 inh 79.3
O=C(Nn1c(SCc2cccc([N+](=O)[O-])c2)nc2ccccc2c1=O)c1ccccc1	none
COc1ccccc1N1CCN(C(=O)c2cc3c(C)nc4ccccc4c3o2)CC1	TROY NFkB inh 51
NC(N)=N/N=C/c1ccc(Cl)c(Cl)c1	Peg3 prom inh 99 (no result: MITF TRPM1 inh, LMP1 NFkB inh)
Cc1ccc(-c2csc(NC(=O)/C=C/c3cccs3)n2)cc1C	none
O=C(O)c1cccc(N/N=C/c2ccc(-c3ccccc3)cc2)c1	none
O=C(CSc1nc2ccccc2s1)Nc1ccc(N2CCOCC2)c(Cl)c1	none
O=C(N=C1SC2CS(=O)(=O)CC2N1c1ccc(Br)cc1)C1CCCO1 (centres undefined)	none
Cc1ccc(CNC(=O)c2cc3c(C)nc4ccccc4c3o2)cc1	TWEAK-Fn14 inh 61
Cc1nc(CNC(=O)CC2C(=O)NCCN2Cc2ccc(F)cc2)cs1 (centres undefined)	none
C#CCN(C[C@@H]1[C@@H](OC(=O)NCCCCCC)[C@@H](OC(=O)NCCCCCC)Cn2c(=O)ccc(=O)n21)S(=O)(=O)c1ccc(C)cc1	Peg3 prom inh 98, TWEAK-Fn14 inh 106, TROY NFkB inh 88, LMP1 NFkB inh 90 (no result: MITF TRPM1 inh)
CC(=O)N1c2ccc(S(=O)(=O)N3CCC(C(=O)Nc4cccc(Cl)c4)CC3)cc2CC1C (centres undefined)	Shn3 3UTR inh 89
COC(=O)c1sccc1NC(=O)c1c(F)c(F)c(F)c(F)c1F	Peg3 prom inh 67 (no result: MITF TRPM1 inh, LMP1 NFkB inh)
CCCCCCCc1nc2sc3c(c2c(=O)n1N)CC(C)(C)OC3	none
Cc1nc(NC(=O)/C=C/c2ccccc2)n[nH]1	Peg3 prom inh 92, TWEAK-Fn14 inh 86, MITF TRPM1 inh inconclusive
Cc1noc2ncnc(Sc3c(Cl)cccc3Cl)c12	Peg3 prom inh 97, TROY NFkB inh 57
Cc1csc(N=Nc2ccc(N(C)C)cc2)[n+]1[O-]	TWEAK-Fn14 inh 86, TROY NFkB inh 75, LMP1 NFkB inh 55 (no result: MITF TRPM1 inh)
C/C=C/c1ccc(OCCCNCC(C)O)c(OC)c1 (centres undefined)	TWEAK-Fn14 inh 85.8 (no result: TROY NFkB inh)
COc1ccc(Cn2c(SCc3cc(C)ccc3C)nc3cc(OC)c(OC)cc3c2=N)cc1	Peg3 prom inh 103.9, Shn3 3UTR inh 95.9, MITF TRPM1 inh 88.7, LMP1 NFkB inh inconclusive
CNc1nc(C)cc(C)c1S(=O)(=O)c1ccc(C)cc1	none
CCOc1ccc(NC(=O)CN(c2ccc(OC)cc2)S(=O)(=O)c2cccs2)cc1	none
Cc1cc(C)n(S(=O)(=O)c2cc(C(=O)O)c(Cl)cc2Cl)n1	none
CC(NC(=O)COC(=O)C1CC2CCCC(C1)C2=O)c1ccccc1 (centres undefined)	none
N#CCCNS(=O)(=O)c1ccc(C(=O)OCCCOC(=O)c2ccc(S(=O)(=O)NCCC#N)cc2)cc1	none
N#Cc1cc(NC(=O)c2ccc(Cl)cc2)ccc1Sc1ccccc1	TWEAK-Fn14 inh 64.2, TROY NFkB inh 50.4 (no result: MITF TRPM1 inh, LMP1 NFkB inh)
Nc1ccc(-c2nc3ccccc3[nH]2)cc1	none
CCn1c(C)cc(/C=C2/NC(=O)N(c3ccccc3)C2=O)c1C	TWEAK-Fn14 inh 74, TROY NFkB inh 74
O=C(c1ccncc1)N(c1ccc2oc3c(c2c1)CCCC3)S(=O)(=O)c1ccc(F)cc1	none
Cc1cc(-c2ccccc2)n2ncc(-c3ccccc3)c2n1	TWEAK-Fn14 inh 88.8, TROY NFkB inh 73.6
COc1ccc2cc(-c3cc(C(=O)OCC(=O)NC4CCS(=O)(=O)C4)c4ccccc4n3)ccc2c1 (centres undefined)	LMP1 NFkB inh 50
COC(=O)c1ccc2c(=O)n(CCCCCC(=O)O)c(=O)[nH]c2c1	none
CN1CCN(c2nc(-c3ccc(C(C)(C)C)cc3)nc3ccccc23)CC1	TWEAK-Fn14 inh 85, TROY NFkB inh 78
CN1CCN(C2=C(NS(=O)(=O)c3cccs3)C(=O)c3ccccc3C2=O)CC1	MITF TRPM1 inh 77
